Compound activity from PubChem BioAssay.
The list is not random: actives were taken first. Their share in the collection is about 19%.
DT40 TDP1 CPT: DT40-hTDP1 cell growth loss with CPT; chicken DT40 Tdp1-/-;hTDP1 cells + 20 nM CPT, ATP luminescence, 48 h; Potency, µM (doses to about 46.2 µM), for inactives: top-dose activity change, negative = growth inhibition, hits mostly inhibitors; 420,000 tested, 12% active; note: potency is the fitted concentration of half-maximal effect; nearly all actives have a fitted effect of over 55% in size
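Cell growth measured by CellTiter-Glo luminescence after a minimum 48 h, 37 C compound exposure with 20 nM CPT in Tdp1-knockout DT40 cells stably expressing hTDP1, seeded 400/well; qHTS titration format.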
TDP1 cell noCPT: qHTS for Inhibitors of human tyrosyl-DNA phosphodiesterase 1 (TDP1): qHTS in cells in absence of CPT | DT40 Tdp1-/- hTDP1 cells, no CPT, ATP luminescence, 48 h | Potency, µM (doses to about 46.2 µM), without a hit: at the highest dose activity change, negative = growth inhibition, actives largely listed as inhibitors | 420,000 tested, 15% active | AID 686978, 2013; note: potency is the fitted concentration of half-maximal effect; nearly all actives have a fitted effect of over 55% in size
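Chicken DT40 Tdp1-/- cells stably complemented with human TDP1 were seeded at 400 cells/well with DMSO in place of 20 nM camptothecin. After compound pinning, cells grew at least 48 hr at 37 °C; viability read by CellTiter-Glo luminescence.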
HT1080NT lethal: kills 2HG-producing HT-1080-NT fibrosarcoma cells; HT-1080-NT fibrosarcoma viability, CellTiter-Glo ATP luminescence, 48 h; Potency, µM (titrated, usually from 46.1 µM), for the others: at the top dose activity, negative = less viability, usual class: cytotoxic; 360,000 tested, 1.6% active;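 note: NT is the 2HG producing partner of a matched IDH1 knockdown line; potency is the fitted concentration of half-maximal effect; 0% = DMSO-treated cells and -100% = media-only wells without cells; nearly all actives have a fitted effect of over 55% in size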
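A 48-hour cytotoxicity screen used HT-1080-NT cells plated 2 hours before compound delivery. ATP-based CellTiter-Glo luminescence measured viability, normalized to DMSO and no-cell controls.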
IL1B secr inh: inhibitors of inflammasome signaling (IL-1 beta secretion). THP-1 LPS/ATP IL-1B secretion, AlphaLISA, 16 h; hits give low values. activity change, % at 57.5 µM. 360,000 tested, 4.7% active. AID 743279; in the data active = activity change below about -50%; inconclusive = mostly about -30% to -49%
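THP-1 cells pretreated 1 hr with compounds (up to 57.5 uM final), then stimulated with LPS (250 ng/mL final) plus ATP (1.25 mM final); secreted IL-1B measured by AlphaLISA after 16 hr, decreased signal indicating inhibition.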
HT1080 IDH1KD tx: HT-1080 IDH1 knockdown cell toxicity (counter line); HT-1080 IDH1 knockdown viability, ATP luminescence, 48 h; Potency, µM (titrated, usually from 46.1 µM), without a hit: at the top dose activity, negative = toxicity, hits mostly cytotoxic; 360,000 tested, 2% active; AID 686971;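 note: potency is the fitted concentration of half-maximal effect; 0% = DMSO wells and -100% = cell-free medium wells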
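% activity derives from luminescence (CellTiter-Glo), normalised to DMSO and no-cell wells. HT-1080-IDH1KD cells, 750/well, had 48 h compound exposure at 37 °C.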
Active calls of the source: *; ? = inconclusive; . = no result given. Unless noted, calls come from the whole dose curve; as a rule, active = well fitted curve in the direction sought with a large enough effect; inconclusive = small, poorly fitted or top-dose-only effect, or another doubt; inactive = no such curve, though single readings can be large; an effect the other way counts as inactive or inconclusive. Unless noted, % is set by controls: 0 for no effect and ±100 for the full control effect.

SMILES	DT40 TDP1 CPT	TDP1 cell noCPT	HT1080NT lethal	IL1B secr inh	HT1080 IDH1KD tx
CC1(C)C(=O)C2C[C@]3(O)C4=CC(=O)OC(c5ccoc5)[C@]4(C)CCC3[C@](C)(C2=O)C1CC(=O)O (stereo not given in full)	-1.0%	-25.6%	.	.	.
C=CC[C@H](CC(=O)NCCO)C(=O)NC[C@@H](OC(=O)[C@@H](CC=C)Cc1ccc(F)cc1)c1ccccc1	?	?	-7.1%	-21.0	-0.1%
COc1ccc(S(=O)(=O)Nc2ccc(F)c(Cl)c2)cc1OC	-12.8%	?	-14.2%	17.7	-16.9%
Cc1ccc(-c2nc3ccc(Br)cn3c2Cc2cccc(Cl)c2)cc1	14.6µM*	9.2µM*	?	58.8	?
CC(=O)c1sc(NC(=O)c2ccccc2)nc1-c1ccccc1	-17.2%	-21.9%	-3.2%	0.0	-0.8%
OCC1(CCOc2ccccc2)CCN(Cc2cn[nH]c2-c2ccc(F)cc2)CC1	2.6%	?	?	-57.1*	23.1µM*
CCOC(=O)c1nnn(CC(=O)N2N=C(c3cccc4ccccc34)CC2c2ccccc2)c1C(=O)OCC (stereo not given)	?	20.6µM*	-5.3%	-25.8	-2.7%
Cc1ccc(S(=O)(=O)C[C@@H]2OC[C@H](C(C)C)N2S(=O)(=O)c2ccc(C)cc2)cc1	18.4µM*	16.4µM*	-1.9%	-1.9	-6.4%
CCCCn1c(-c2ccc(F)c(F)c2)nc2cc3[nH]c(=O)c(C(C)C)nc3cc21	20.6µM*	20.6µM*	?	-19.2	-20.8%
COc1ccc(N2CCN(C(c3cccs3)C(C)NC(=O)C(=O)N3CCCCC3)CC2)cc1 (stereo not given)	-13.9%	-3.6%	0.4%	5.1	-1.7%
COc1ccc(N(C)S(=O)(=O)c2cccc(C(=O)NC3CCCC(C)C3C)c2)cc1 (stereo not given)	?	?	0.8%	2.9	-2.0%
O=C(O)CCC(=O)c1ccc2c(c1)OCCO2	-12.6%	-2.1%	0.0%	-1.1	-0.8%
COc1ccccc1S(=O)(=O)N1CCN(c2nc(-c3cccs3)nc3ccccc23)CC1	10µM*	7.94µM*	7.4%	.	0.0%
Oc1ccc2ccccc2c1/C=C/c1ccc2c(Br)cc(Br)c(O)c2n1	3.66µM*	5.17µM*	?	10.7	29.1µM*
COc1cc(OC)nc(Nc2nc(CN)cs2)n1	-29.6%	?	?	-3.2	5.1%
CCOC(=O)c1c(C)[nH]c(C)c1C(=O)COC(=O)c1ccc(Cl)c(S(=O)(=O)NCc2ccccc2)c1	20.6µM*	23.1µM*	18.4µM*	78.1	23.1µM*
C[C@H]1CN([C@@H](C)CO)S(=O)(=O)c2ccc(C#CC(C)(C)O)cc2O[C@H]1CN(C)Cc1ccccc1	18.4µM*	23.1µM*	-13.1%	-26.7	-8.2%
COc1ccc(NC(=O)CN(C)C(=O)c2cc(-c3ccc(Cl)cc3)nc3ccccc23)cc1	?	20.6µM*	-17.8%	-6.5	-22.0%
C/C(=N\NC(=S)Nc1c(C)cccc1C)c1cc2ccccc2o1	3.26µM*	2.06µM*	-9.5%	5.6	-19.4%
COc1ccc(NC(=S)/N=C(\N)Nc2nc(C)c3ccccc3n2)cc1	?	?	-1.2%	-6.7	?
CC(C)C[C@@H](CN1CCC[C@H]1CN1C(=O)C(=O)NC[C@@H]1Cc1ccc(O)cc1)N1C[C@H](Cc2ccccc2)N(CC2CCCCC2)C(=O)C1=O	?	?	?	-1.5	?
COc1ccccc1-n1cnc2c(c1=O)c1nc3ccccc3nc1n2-c1ccc(C)c(C)c1	-77.4%	18.4µM*	20.4%	12.9	26.8%
O=C(NC(NC1CCS(=O)(=O)C1)C(Cl)(Cl)Cl)c1ccc(Br)cc1 (stereo not given)	8.2µM*	7.31µM*	?	-2.7	?
CNC(=S)N1N=C(c2ccc(C)cc2)CC1c1ccc(Cl)cc1 (stereo not given)	13µM*	10.3µM*	2.6%	-11.0	1.7%
COc1ccc(N(C)S(=O)(=O)c2cccc(C(=O)NC3CCCCCC3)c2)cc1	-29.0%	?	-13.8%	-54.5*	?
O=C(Nc1cccc(C(=O)N2CCCCC2)c1)C1CCCCC1	-16.1%	-5.3%	12.6%	14.0	9.5%
COc1ccccc1OCCNc1nc2c(c(=O)n(C)c(=O)n2C)n1C	29.1µM*	18.4µM*	7.7%	27.9	8.6%
